UbGFP stabilizer – ubiquitin-GFP accumulation via proteasome inhibition; Ubiquitin-GFP reporter cells, proteasome inhibition, GFP fluorescence; response scale: untreated = 0%, 10 µM MG-132 = 100%; Potency, µM (series often up to 45.9 µM), actives largely listed as activators; 67,000 tested, under 10 active; AID 526; active = well fitted activation curve with a large enough effect, not every such curve was filed as active; inconclusive = small, poorly fitted or top-dose-only effect, or another doubt; inactive = no such curve, though single readings can be large or run the other way
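Reporter cells (U2OS, ubiquitin-G76V-GFP fusion) are plated overnight, then treated 4 hr at 37 °C with compound titrations from 46 uM down to 2.9 nM. Activity is scaled against untreated cells and 10 uM MG-132.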
GFP derepression – epigenetic modulators derepressing GFP locus in mouse cells; mouse C127i GFP locus derepression, cytometry, 30 h; Potency, µM (highest dose often 46.1 µM); 68,000 compounds, 0.09% hits
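Murine C127i mammary cells carrying a silenced, stably integrated CMV-driven GFP reporter were treated with compound for 30 hours at 37 C. After PBS washes, GFP-positive cells were counted by laser-scanning microplate cytometry.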
USP2a inhib – inhibitors of human ubiquitin-specific protease USP2a; O75604; USP2a enzymatic assay, qHTS inhibition; Potency, µM (top dose mostly 38.3 µM), hits mostly inhibitors; 60,000 compounds, 0.1% hits; AID 927; also: nearly all actives have a fitted effect of over 60% in size
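USP2 core (20 nM final) was preincubated with compound for 30 min at RT in 20 mM Tris-HCl pH 8.0, 2 mM CaCl2, 2 mM beta-mercaptoethanol; Ub-PLA2 (20 nM) plus NBD C6-HPC (20 uM) then added, fluorescence read after 2.5 h.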
HBB splicing – modulators of hemoglobin beta chain splicing. HBB splicing reporter cell assay, activation; EGFP reporter with mutant IVS2-654 intron; response scale: normalised to 500 nM splice-correcting PNA. 65,000 compounds, 0.06% hits. AID 925. Potency, µM (series often up to 46.1 µM), most hits filed as activators
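HeLa cells stably expressing EGFP interrupted by mutant beta-globin intron 2 (IVS2-654), 500/well in 2% FCS. Treated with compound for 2 days at 37C. Splicing correction scored as total well GFP intensity (488 nm excitation, 500-520 nm emission); 500 nM antisense PNA served as control.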
Caspase-1 inhib – blocks human caspase-1 allosterically or competitively; Caspase-1 enzyme, Ac-WEHD-AFC fluorogenic rate; Potency, µM (doses to about 57.5 µM), most hits filed as inhibitors; 75,000 compounds, 0.03% hits
Caspase-7 inhib – caspase-7 (human) inhibition, allosteric or competitive. recombinant caspase-7, Ac-DEVD-AFC fluorescence rate. AID 889. Potency, µM (series often up to 57.5 µM), hits mostly inhibitors. P55210. 75,000 compounds, 0.02% hits; active = well fitted inhibition curve with a large enough effect in the main read-out, with a control signal flat, not every such curve was filed as active; inconclusive = small, poorly fitted or top-dose-only effect, or a change in a side signal
Each line names hits and unclear results; the compound was inactive in the other large screens; ! = repeats disagree. Most compounds without a hit are left out; they make up all but 0.23% or so of the library. Unless noted, calls follow the shape of the dose curve; as a rule, active = well fitted curve in the direction sought with a large enough effect; inconclusive = small, poorly fitted or top-dose-only effect, or another doubt; inactive = no such curve, though single readings can be large; an effect the other way counts as inactive or inconclusive.

C=C(C)[C@@H]1CN[C@H](C(=O)O)[C@H]1CC(=O)O	none (no result: USP2a inhib, Caspase-1 inhib, Caspase-7 inhib)
CC(C)(C)C(=O)C1C(=O)c2ccccc2C1=O	HBB splicing 16µM (no result: UbGFP stabilizer, GFP derepression, USP2a inhib)
Cc1c2ccncc2c(C)c2c1[nH]c1ccccc12	GFP derepression 13µM!, HBB splicing 13µM, Caspase-1 inhib inconclusive, Caspase-7 inhib inconclusive
NC(N)=Nc1ccc2[nH]c3c(c2c1)C[C@]1(O)[C@@H]2Cc4ccc(O)c5c4[C@]1(CCN2CC1CC1)[C@H]3O5	none
C[C@@H]1Cc2cc3c(cc2C(c2ccc(N)cc2)=NN1)OCO3	none
O=C1NC(=O)C(=O)C(=O)N1	USP2a inhib 10µM (no result: UbGFP stabilizer, GFP derepression, HBB splicing)
Cn1ncnc2c(=O)n(C)c(=O)nc1-2	Caspase-1 inhib 13µM, Caspase-7 inhib inconclusive
c1ccc2c(c1)[nH]c1cnccc12	none (no result: UbGFP stabilizer, HBB splicing)
C[C@@H]1CC[C@@]2(OC1)O[C@H]1[C@@H](O)[C@H]3[C@@H]4CC[C@H]5C[C@@H](O[C@@H]6O[C@H](CO)[C@H](O[C@@H]7O[C@H](CO)[C@@H](O)[C@H](O[C@@H]8OC[C@@H](O)[C@H](O)[C@H]8O)[C@H]7O[C@@H]7O[C@H](CO)[C@@H](O)[C@H](O[C@@H]8O[C@H](CO)[C@@H](O)[C@H](O)[C@H]8O)[C@H]7O)[C@H](O)[C@H]6O)[C@H](O)C[C@]5(C)[C@H]4CC[C@]3(C)[C@H]1[C@@H]2C	none (no result: UbGFP stabilizer, GFP derepression, USP2a inhib)
O=C1C=CC(=O)c2c1ccc1c2ccc2ccccc21	none
CC(=O)O.CC(=O)O.[Cd]	USP2a inhib 2.5µM (no result: UbGFP stabilizer, GFP derepression, HBB splicing)
COc1cc2c(cc1O)-c1c(O)c(OC)cc3c1[C@H](C2)N(C)CC3	Caspase-1 inhib 32µM (no result: USP2a inhib, HBB splicing)
COC(=O)[C@@H]1C[C@@H]1[C@@H](NP(=O)(c1ccccc1)c1ccccc1)c1ccccc1	none (no result: UbGFP stabilizer, GFP derepression, USP2a inhib, Caspase-1 inhib, Caspase-7 inhib)
CC(=O)Nc1nnc(SCC(=O)NCCOc2ccccc2)s1	USP2a inhib 7.9µM
